42 compounds from ChEMBL document CHEMBL3988442, “University of Dundee, Small-Polar-MMV Screening Library” (2021) can be followed below.

Assay [1] deals with T1, Aspartate--tRNA(Asp/Asn) ligase (Mycobacterium tuberculosis (strain ATCC 25618 / H37Rv)) (UniProt P9WFW3).
T1 sequence (whole entry): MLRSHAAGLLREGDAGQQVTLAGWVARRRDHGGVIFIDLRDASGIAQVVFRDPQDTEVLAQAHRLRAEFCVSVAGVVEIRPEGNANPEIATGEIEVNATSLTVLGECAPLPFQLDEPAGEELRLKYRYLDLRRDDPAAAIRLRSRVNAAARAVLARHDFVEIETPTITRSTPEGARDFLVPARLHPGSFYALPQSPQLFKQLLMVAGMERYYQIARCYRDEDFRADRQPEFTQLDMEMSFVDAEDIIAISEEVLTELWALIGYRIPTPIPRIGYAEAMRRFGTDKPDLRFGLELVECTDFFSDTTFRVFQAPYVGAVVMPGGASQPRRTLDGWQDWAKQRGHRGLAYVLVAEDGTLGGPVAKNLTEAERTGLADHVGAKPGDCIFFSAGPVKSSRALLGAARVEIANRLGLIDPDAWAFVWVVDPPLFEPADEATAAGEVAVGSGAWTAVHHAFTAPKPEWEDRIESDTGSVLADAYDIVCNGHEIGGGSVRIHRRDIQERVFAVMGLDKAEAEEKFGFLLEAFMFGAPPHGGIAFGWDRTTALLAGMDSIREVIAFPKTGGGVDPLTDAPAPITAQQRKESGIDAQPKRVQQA
As to the kind of experiment: Assay for Asp RNA synthetase-1 from Mycobacterium tuberculosis. In kind it is functional. Also on record: scale not given: direction of the effect not stated beside the values. The settings on record: 30 µM.

The target of assay [2] is Shiga toxin 2 (Escherichia coli O157:H7) (UniProt P09385+P09386). Kind of assay: E. coli 0.157:H7 Shiga Toxin SOP - stx2 screening assay. In kind it is functional. Set-up: scale not given: direction of the effect not stated beside the values. The settings on record: 30 µM.

Consider `CNc1snc(C)c1C(=O)N1CCCC(n2ccnc2C(C)C)C1` (centres undefined), for which the values for the Percent Effect in assay [1] and in assay [2] were 1.51% and 3.71%, respectively.
Take `O=C(NCCn1ccnc1)NCC(c1ccco1)N1CCCCC1` (centres undefined): the Percent Effect in assay [1] came out at 1.79%; in assay [2] it was 22.2%.
The matching figures for `COc1ccc(CNC(C)c2ccc3[nH]c(=O)[nH]c3c2)cc1` (centres undefined): 2.66% and -13.7%.
Taken in the same sequence, the figures for `CN1CCC/C1=N\S(=O)(=O)c1ccc(NC(=O)c2cccs2)cc1` were -0.972% and -166%.
Taken in the same sequence, the figures for `CCc1nc(CN2CCCN(C(=O)c3cnc[nH]3)CC2)cs1` were -2.77% and -5.89%.
Take `COCCN1C(=O)C[C@H]2[C@H]1CCN2Cc1ccc(OC)cc1`: the Percent Effect in assay [1] was 6.6%; in assay [2], -4.38%.
The matching figures for `Cc1ccc2cc(CNCCCN3CCOCC3)c(=O)[nH]c2c1`: -2.01% and -12.7%.
The matching figures for `Fc1ccc(CN2CCCN(Cc3cscn3)CC2)cc1`: 1.87% and 2.42%.
The matching figures for `CN(CC1CC1)C(=O)CN(Cc1cccc(O)c1)C1CCC(O)CC1` (centres undefined): -0.296% and 6.41%.
With `Cc1nccn1C1CCCN(C(=O)c2ccc3c(c2)NC(=O)CO3)C1` (centres undefined), the values for the Percent Effect in assay [1] and in assay [2] were -2.02% and 24.5%, respectively.
The matching figures for `O=C(Cc1n[nH]c2ccccc12)N1CCC(Nc2cccnn2)CC1`: 2.78% and -16.9%.
As for `Cc1ccccc1CCNC(=O)C1CC(=O)N(CC(F)(F)F)C1` (centres undefined), the Percent Effect came out at 4.08% in assay [1] and 9.05% in assay [2].
The matching figures for `Fc1cccc(-c2nc(CN3CCOC(Cn4cccn4)C3)co2)c1` (centres undefined): 2.49% and 24.3%.
With `COCC(C)NC(=O)c1cc(Br)c2c(c1)OCCO2` (centres undefined), the Percent Effect in assay [1] was -9.24%; in assay [2], -10.8%.
Taken in the same sequence, the figures for `CCC(C)CNc1ccc2oc(COC)nc2c1` (centres undefined) were 65.3% and -59.7%.
Taken in the same sequence, the figures for `O=C(NCCc1ccccc1)C1CCCN(c2ccc3nncn3n2)C1` (centres undefined) were -2.08% and -7.24%.
Take `CC(C)c1nc(C2CCCN(C(=O)CCn3ccnc3)C2)no1` (centres undefined): the Percent Effect in assay [1] stood at 5.96%; in assay [2], 3.56%.
On to `CC(Cn1ccnc1)NC(=O)NCCc1ccc2c(c1)OCCO2` (centres undefined), for which the Percent Effect in assay [1] was -0.516%; in assay [2] it was 2.84%.
The matching figures for `CCc1ncc(C(=O)N2CCOCC2c2c(C)n[nH]c2C)s1` (centres undefined): 2.97% and 7.37%.
The matching figures for `CC(C)OCCC(=O)N(C)CCCc1cc(-c2ccccc2)no1`: 2.1% and 38.9%.
Taken in the same sequence, the figures for `Cc1cc(C)n(-c2cncc(N3CCN(C(=O)C(C)(C)C)CC3)n2)n1` were 0.549% and -19.9%.
Turning to `Fc1ccc(CN2CCCC(c3nnc(-c4cnccn4)o3)C2)cc1F` (centres undefined), the Percent Effect in assay [1] was 2.55%; in assay [2], -5.16%.
Taken in the same sequence, the figures for `c1ccc(-c2nc(CN3CCc4c(ncn4C4CC4)C3)cs2)cc1` were 4.49% and -40.4%.
For `CO[C@@H]1CC[C@H]2[C@H]1OCCN2C(=O)COc1ccc(F)cc1`, the Percent Effect was -2.58% in assay [1] and -2.38% in assay [2].
The matching figures for `Cc1cnn(CC2CN(CC(=O)NCc3ccccn3)CCO2)c1` (centres undefined): -8.24% and -5.07%.
Taken in the same sequence, the figures for `Cc1nc(N2CCN(C(=O)C(C)(C)C)CC2)cc(-n2cnc(C)c2C)n1` were 0.832% and -43.6%.
Consider `CCC(O)CN1CCN(C(=O)c2cccn2Cc2ccccc2)CC1` (centres undefined), for which the Percent Effect was -0.0571% in assay [1] and 16.8% in assay [2].
The matching figures for `N#Cc1ncn(CCC(=O)Nc2c(Cl)cccc2Cl)n1`: 6.68% and -17.7%.
The matching figures for `COc1ncccc1CNC(=O)NC1CCOc2ccccc21` (centres undefined): -1.92% and -19.2%.
Taken in the same sequence, the figures for `CC(C)Cc1noc(CN2CCCC(Cn3cncn3)C2)n1` (centres undefined) were -2.91% and -14.7%.
As for `Cn1ccnc1CNC1CCCN(Cc2noc(C3CC3)n2)C1` (centres undefined), the values for the Percent Effect in assay [1] and in assay [2] were -0.413% and -13.4%, respectively.
Taken in the same sequence, the figures for `CC(=O)Nc1ncc(S(=O)(=O)Nc2ccc(F)cc2)s1` were 2% and -10.2%.
Taken in the same sequence, the figures for `CN1CCCC(c2cccc(Cc3ccccc3Cl)n2)C1` (centres undefined) were -5.43% and 6.38%.
Regarding `NC(=O)c1cccc(CC2CCN(C(=O)CO)C2)c1` (centres undefined), the figures for the Percent Effect in assay [1] and in assay [2] were 3.02% and -19.3%, respectively.
As for `COCCO[C@@H]1CCN(Cc2csc(C)n2)[C@H]1Cc1ccccc1`, the results for the Percent Effect in assay [1] and in assay [2] were 3.03% and 1.09%, respectively.
For `CCc1noc(C2CCCCN2C(=O)c2ccoc2C)n1` (centres undefined), the Percent Effect in assay [1] is -4.38%; in assay [2], -33.6%.
For the compound `CNc1cc(C2CCCN2Cc2ccccc2OCC(=O)O)ccn1` (centres undefined), the Percent Effect in assay [1] is 5.46%; in assay [2] it was 4.73%.
The matching figures for `CN(C)c1nc2c(c(=O)[nH]1)CCN(C(=O)c1cccc3nccnc13)C2`: 4.01% and -35%.
Taken in the same sequence, the figures for `Cn1cc(CN2CCn3cc(CNC(=O)C4CCC4)nc3C2)cn1` were 1.34% and -6.29%.
The matching figures for `CCOC(C)c1nc(CN2CCNCC2)cs1` (centres undefined): -2.26% and -12.7%.
For the compound `CC(C)c1cc(C(=O)NCCN2CCCS2(=O)=O)n[nH]1`, the Percent Effect was -5.19% in assay [1] and -14.6% in assay [2].
Consider `O=C(NCC(=O)N1CCCCC1)c1ccc(Cl)cc1I`, for which the results for the Percent Effect in assay [1] and in assay [2] were 0.257% and 1.85%, respectively.
